# Measured potencies and affinities stand elsewhere. Unmarked numbers belong to inactive results. The rule behind the calls is not given here.
# Conditions: Ebola virus entry assay, green fluorescence channel
# Note: 0% is about no effect.
row,SMILES,efficacy
1,C#C[C@]1(O)CC[C@H]2[C@@H]3CCC4=CC(=O)CC[C@@H]4[C@H]3CC[C@@]21CC,10.4%
2,O=C(CCCl)NCCc1ccccc1,-10.7%
3,CN1N=C(C(N)=O)CCC1=O,-14%
4,CC(C)(C)NCC(O)COc1cccc2c1C[C@H](O)[C@H](O)C2 (stereo partly specified),21.3%
5,Nc1ccc(C(=O)OCC(O)CO)cc1 (stereo unspecified),18.5%
6,CC(=O)NS(=O)(=O)c1ccc(N)cc1,10.9%
7,CC1(C)O[C@@H]2C[C@H]3[C@@H]4C[C@H](F)C5=CC(=O)C=C[C@]5(C)[C@@]4(F)[C@@H](O)C[C@]3(C)[C@]2(C(=O)CO)O1,10.5%
8,C[C@@H](CN1CC(=O)NC(=O)C1)N1CC(=O)NC(=O)C1,17.9%
9,CNC(=O)c1ccccc1Sc1ccc2c(/C=C/c3ccccn3)n[nH]c2c1,28.2%
10,CC(C)(N)Cc1ccccc1Cl,18%
11,CCCCCCCCCCCCCCCC(=O)OC(C)C,10.3%
12,CC(=O)OCC(=O)[C@@]1(O)CC[C@H]2[C@@H]3CCC4=CC(=O)C=C[C@]4(C)[C@@]3(F)[C@@H](O)C[C@@]21C,26.4%
13,CC(C(=O)O)c1cccc(Oc2ccccc2)c1 (stereo unspecified),18.1%
14,Cc1cc(O)cc2c1O[C@](C)(CCC[C@H](C)CCC[C@H](C)CCCC(C)C)CC2,-22.5%
15,CCC(C)(CN(C)C)OC(=O)c1ccccc1 (stereo unspecified),37.4%
16,CCN(CC)CCNC(=O)c1cc(S(C)(=O)=O)ccc1OC,-10.9%
17,CCC(C)C(C)(COC(N)=O)COC(N)=O (stereo unspecified),12.3%
18,CCOC(=O)Oc1ccc(CCNC(=O)[C@H](CCSC)NC(C)=O)cc1OC(=O)OCC,-12.4%
19,CCCCCC(C)N (stereo unspecified),-23%
20,Nc1ccc(S(=O)(=O)Nc2ccc(Cl)nn2)cc1,-19.3%
21,COc1cc(O)cc(O)c1,16.6%
